Shown are actives, neighbours in structure and some others; about 19% of the full set was active somewhere.
ELG1 repair inh – inhibitors of ELG1-dependent DNA repair in HEK293T cells | HEK293T ELG1-luciferase reporter, luminescence, 16 h; DNA damage induced by 5-fluorouridine | AID 504467 | Potency, µM (titrated, usually from 46.1 µM), inactives show top-dose activity change, negative = inhibition, actives largely listed as inhibitors | 330,000 compounds, 2.3% hits; further: potency means the concentration at half of the fitted maximal effect; nearly all actives have a fitted effect of over 55% in size
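In this reporter screen, reduction of luminescence relative to DMSO vehicle indicated activity. Compounds and 5-fluorouridine were added together to 2,000 cells per well, incubated for 16 hr at 37 °C, then developed with ONE-Glo.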
TDP1 cell CPT – DT40-hTDP1 cell growth loss with CPT. AID 686979. 420,000 compounds, 12% hits. Potency, µM (highest dose often 46.2 µM), without a hit: at the highest dose activity change, negative = growth inhibition, hits mostly inhibitors. chicken DT40 Tdp1-/-;hTDP1 cells + 20 nM CPT, ATP luminescence, 48 h; further: potency means the concentration at half of the fitted maximal effect; nearly all actives have a fitted effect of over 55% in size
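Cell growth measured by CellTiter-Glo luminescence after a minimum 48 h, 37 C compound exposure with 20 nM CPT in Tdp1-knockout DT40 cells stably expressing hTDP1, seeded 400/well; qHTS titration format.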
Giardia killer – Giardia lamblia killing; activity change, % at 7.66 µM, hits read low; Giardia lamblia trophozoite viability; 340,000 compounds, 0.15% hits; in the data active means activity change below about -80%; inconclusive means between about -30% and that limit;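 further: parasites exposed to compound for two days anaerobically before the ATP read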
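Each well holds 100 Giardia trophozoites and compound. After two days (48 hrs) at 37 deg C in anaerobic conditions, ATP is quantified by luminescence.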
DT40 TDP1 no CPT – qHTS for Inhibitors of human tyrosyl-DNA phosphodiesterase 1 (TDP1): qHTS in cells in absence of CPT. AID 686978, 2013. 420,000 compounds, 15% hits. DT40 Tdp1-/- hTDP1 cells, no CPT, ATP luminescence, 48 h. Potency, µM (titrated, usually from 46.2 µM), for inactives: at the highest dose activity change, negative = growth inhibition, hits mostly inhibitors; further: potency means the concentration at half of the fitted maximal effect; nearly all actives have a fitted effect of over 55% in size
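Chicken DT40 Tdp1-/- cells stably complemented with human TDP1 were seeded at 400 cells/well with DMSO in place of 20 nM camptothecin. After compound pinning, cells grew at least 48 hr at 37 °C; viability read by CellTiter-Glo luminescence.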
TDP1 inh – TDP1 (human) enzyme inhibition | recombinant TDP1, AlphaScreen DNA substrate cleavage | Q9NUW8 | 350,000 compounds, 0.28% hits | Potency, µM (doses to about 130 µM), for inactives: top-dose activity change, negative = inhibition, most hits filed as inhibitors; further: potency means the concentration at half of the fitted maximal effect; nearly all actives have a fitted effect of over 40% in size
Target sequence (Q9NUW8 whole entry, looked up): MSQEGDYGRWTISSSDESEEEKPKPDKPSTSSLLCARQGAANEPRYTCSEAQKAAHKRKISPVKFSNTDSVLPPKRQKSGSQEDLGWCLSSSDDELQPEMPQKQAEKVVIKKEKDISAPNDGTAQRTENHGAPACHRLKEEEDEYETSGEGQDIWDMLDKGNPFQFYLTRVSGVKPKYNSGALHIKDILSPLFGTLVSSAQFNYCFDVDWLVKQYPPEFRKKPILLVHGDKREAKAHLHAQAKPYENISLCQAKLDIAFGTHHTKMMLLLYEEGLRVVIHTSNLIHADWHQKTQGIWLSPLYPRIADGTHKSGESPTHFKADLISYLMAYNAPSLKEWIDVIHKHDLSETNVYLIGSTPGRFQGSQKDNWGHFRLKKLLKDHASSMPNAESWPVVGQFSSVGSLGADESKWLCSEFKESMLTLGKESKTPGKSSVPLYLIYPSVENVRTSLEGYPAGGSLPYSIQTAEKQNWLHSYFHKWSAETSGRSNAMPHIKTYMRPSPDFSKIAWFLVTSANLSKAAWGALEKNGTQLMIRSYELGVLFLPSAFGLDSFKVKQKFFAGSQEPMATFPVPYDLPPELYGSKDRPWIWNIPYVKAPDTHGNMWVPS
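E. coli-derived human Tdp1, 1 nM final. Cpd preinc 15 min RT; substrate 15 nM final, 5 min RT; AS bead mix 10 ug/ml final, 10 min RT. Signal loss = tyrosine-FITC cleavage. No-enzyme wells = max signal.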
IL-1B inflam inh – blocks inflammasome-driven IL-1 beta release; THP-1 LPS/ATP IL-1B secretion, AlphaLISA, 16 h; stronger effect = lower value; 360,000 compounds, 4.7% hits; AID 743279; activity change, % at 57.5 µM; in the data active means activity change below about -50%; inconclusive means mostly about -30% to -49%
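THP-1 cells pretreated 1 hr with compounds (up to 57.5 uM final), then stimulated with LPS (250 ng/mL final) plus ATP (1.25 mM final); secreted IL-1B measured by AlphaLISA after 16 hr, decreased signal indicating inhibition.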
* marks the source's active call; other numbers are inactive results; [ ] = dose if it differs, or a comment. Unless noted, the call rests on the fitted dose curve; in most records, active means well fitted curve in the direction sought with a large enough effect; inconclusive means small, poorly fitted or top-dose-only effect, or another doubt; inactive means no such curve, though single readings can be large; an effect the other way counts as inactive or inconclusive. On the % scale 0 is the no-effect control and ±100 the full control effect.

Results for CCSc1nnc(-c2ccc(C)cc2)c2ccccc12 ?
ELG1 repair inh: -1%; TDP1 cell CPT: inconclusive; Giardia killer: 7; DT40 TDP1 no CPT: 16µM*; TDP1 inh: 1%; IL-1B inflam inh: -22

Results for O=C1c2ccccc2C(=O)N1CCc1nc2ccccc2c(=O)n1Cc1ccco1 ?
ELG1 repair inh: 21µM*; TDP1 cell CPT: -1%; Giardia killer: -5; DT40 TDP1 no CPT: -12%; TDP1 inh: 4%; IL-1B inflam inh: 23

Results for COc1ccccc1NC(=O)c1cccc(S(=O)(=O)N2CCCCCC2)c1 ?
TDP1 cell CPT: inconclusive; DT40 TDP1 no CPT: inconclusive; TDP1 inh: 2%[2.28 µM]

Results for COc1ccc(NC(=O)c2ccc(C)cc2Cl)c([N+](=O)[O-])c1 ?
ELG1 repair inh: inconclusive; TDP1 cell CPT: -9%; Giardia killer: 4; DT40 TDP1 no CPT: -9%; TDP1 inh: -2%; IL-1B inflam inh: -30

Results for Brc1ccc(-c2ccc(/C=N/Nc3nc(N4CCOCC4)nc(N4CCOCC4)n3)o2)cc1 ?
ELG1 repair inh: 5.8µM*; TDP1 cell CPT: inconclusive; Giardia killer: -18; DT40 TDP1 no CPT: 10µM*; TDP1 inh: 4%; IL-1B inflam inh: inconclusive

Results for O=C(CSc1nc(-c2ccc(F)cc2)[nH]c1-c1ccc(F)cc1)Nc1ccc2c(c1)OCO2 ?
TDP1 cell CPT: 16µM*; DT40 TDP1 no CPT: 23µM*; TDP1 inh: 0%

Results for NNc1nc2c(Cl)ccc(Cl)c2s1 ?
ELG1 repair inh: 0%; TDP1 cell CPT: -11%; Giardia killer: -11; DT40 TDP1 no CPT: inconclusive; TDP1 inh: 8%; IL-1B inflam inh: -24

Results for COc1ccc(CN(C)C(=O)C2CSC3(C)CCC(=O)N23)c(OC)c1 (stereo not given) ?
TDP1 cell CPT: 12µM*; DT40 TDP1 no CPT: 15µM*; IL-1B inflam inh: 0

What do the screens show for `CCOc1cccc(C(=O)Nc2ccc3oc(-c4ccc(C(C)(C)C)cc4)nc3c2)c1`?
TDP1 cell CPT: inconclusive; DT40 TDP1 no CPT: 2.9µM*; TDP1 inh: 3%[12.3 µM]

Results for COc1ccc(OC)c(NC(=O)c2cccn2-c2nnc(N3CCCCC3)s2)c1 ?
TDP1 cell CPT: 21µM*; DT40 TDP1 no CPT: inconclusive; TDP1 inh: 3%

What do the screens show for `Cn1nnnc1Sc1ncnc2scc(-c3cc4ccccc4o3)c12`?
ELG1 repair inh: 21µM*; Giardia killer: -17; TDP1 inh: 0%

What do the screens show for `COc1ccc(-c2cc(C(=O)N3CCN(c4ncccn4)CC3)c3ccccc3n2)cc1OC`?
ELG1 repair inh: 6.5µM*; TDP1 cell CPT: inconclusive; Giardia killer: -15; DT40 TDP1 no CPT: inconclusive; TDP1 inh: -17%; IL-1B inflam inh: inconclusive

Results for O=C(NNC1CC(=O)N(c2ccccc2)C1=O)c1ccc(COc2ccccc2Cl)o1 (stereo not given) ?
ELG1 repair inh: 5%; TDP1 cell CPT: -14%; Giardia killer: -6; DT40 TDP1 no CPT: -15%; TDP1 inh: 6%; IL-1B inflam inh: -19

Results for COc1ccc(NC(=O)NCCCN2CCN(c3cc(C)ccc3C)CC2)cc1 ?
ELG1 repair inh: -14%; TDP1 cell CPT: 8.2µM*; Giardia killer: 0; DT40 TDP1 no CPT: 8.2µM*; TDP1 inh: 5%; IL-1B inflam inh: -28

Results for Clc1ccc(-c2nn3c(-c4ccccc4)nnc3s2)cc1 ?
ELG1 repair inh: 0%; TDP1 cell CPT: inconclusive; Giardia killer: 8; DT40 TDP1 no CPT: -6%; TDP1 inh: -1%; IL-1B inflam inh: -8

Results for COc1ccc(CN(C)C(C)C(=O)Nc2ccc([N+](=O)[O-])cc2Cl)cc1OC (stereo not given) ?
ELG1 repair inh: 9.2µM*; TDP1 cell CPT: 26µM*; Giardia killer: -4; DT40 TDP1 no CPT: 9.2µM*; TDP1 inh: 6%; IL-1B inflam inh: 5

Results for O=C(ONC1=NCCCCC1)c1ccc(Cl)cc1 ?
ELG1 repair inh: 5%; TDP1 cell CPT: 21µM*; Giardia killer: 7; DT40 TDP1 no CPT: 15µM*; TDP1 inh: 7%; IL-1B inflam inh: -17

Results for Cc1ccnc(N/N=C/c2ccccc2)n1 ?
ELG1 repair inh: inconclusive; TDP1 cell CPT: 12%; Giardia killer: -2; DT40 TDP1 no CPT: -21%; TDP1 inh: 4%; IL-1B inflam inh: -15

What do the screens show for `CC1CN(C2=N/C(=C/c3ccc4c(c3)OCO4)C(=O)N2)CC(C)O1` (stereo not given)?
ELG1 repair inh: 21µM*; TDP1 cell CPT: -9%; Giardia killer: 19; DT40 TDP1 no CPT: inconclusive; TDP1 inh: 0%; IL-1B inflam inh: 22

How did CN(C)C(C)(C)/C=C/C(O)(c1ccccc1)c1ccccc1 do in these assays?
ELG1 repair inh: 5%; TDP1 cell CPT: -16%; Giardia killer: 10; DT40 TDP1 no CPT: -12%; TDP1 inh: 0%; IL-1B inflam inh: -15

Results for CCN(CC)S(=O)(=O)c1ccc(NCCCn2ccnc2)c([N+](=O)[O-])c1 ?
ELG1 repair inh: -27%; TDP1 cell CPT: inconclusive; Giardia killer: -8; DT40 TDP1 no CPT: inconclusive; IL-1B inflam inh: -12

How did O=C(O)c1cccc(-n2cccc2/C=C2\NC(=O)N(Cc3ccc(F)cc3)C2=O)c1 do in these assays?
ELG1 repair inh: -17%; TDP1 cell CPT: inconclusive; Giardia killer: 9; DT40 TDP1 no CPT: inconclusive; TDP1 inh: inconclusive; IL-1B inflam inh: 0

How did CC(C)CCn1c(SCc2ccc(Cl)cc2)nc2c1c(=O)[nH]c(=O)n2C do in these assays?
ELG1 repair inh: 6%; TDP1 cell CPT: 16µM*; Giardia killer: -9; DT40 TDP1 no CPT: 18µM*; TDP1 inh: 0%; IL-1B inflam inh: -14

How did Nc1n[nH]c(-c2ccccc2)n1 do in these assays?
ELG1 repair inh: 27%; TDP1 cell CPT: 11%; Giardia killer: -8; DT40 TDP1 no CPT: 5%; TDP1 inh: 4%; IL-1B inflam inh: 1

How did N#Cc1ccc(C(=O)N2CCC3CC2c2cc(-c4ccccc4)ccc23)cc1 (stereo not given) do in these assays?
TDP1 cell CPT: inconclusive; Giardia killer: -14; DT40 TDP1 no CPT: inconclusive; IL-1B inflam inh: -5

What do the screens show for `COc1ccc(N2CCN(C(=O)Nc3cccc(C(F)(F)F)c3)CC2)cc1`?
ELG1 repair inh: inconclusive; TDP1 cell CPT: inconclusive; Giardia killer: -7; DT40 TDP1 no CPT: 18µM*; TDP1 inh: 1%; IL-1B inflam inh: -14

Screening results from PubChem BioAssay.
